# Measurements: PubChem BioAssay (NCI)
# About 83,000 compounds went through this panel and 20% of them were active in at least one assay; those are over-represented in the sample as a whole.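 In brief: 96-well plates, 48 h treatment, single concentration, percent growth endpoint.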 Values without a mark were called inactive. Calls of active or inactive are those of the source. How the source made its calls: active means growth percent below 10; inactive means the rest.
# Tested on: MDA-MB-468 breast
# Experiment: NCI-60 one-dose screen, 48 h (100 = growth as untreated, 0 = no growth, -100 = all killed)
# Conditions: 10 µM unless noted
row,SMILES,growth
1,Cc1c[n+](Cc2ccc3ccccc3c2)cn1Cc1ccc2ccccc2c1,-22.6% (active)
2,CC1CCC(n2cnc3c(Cl)ncnc32)O1 (stereo not given),96.3%
3,COc1ccc(-c2nnc(SCC(=O)Nc3ccc(C(=O)/C=C/c4ccc(Cl)cc4)cc3)n2-c2ccccc2)cc1,97.9%
4,CC(C)(C)c1ccc(C(=O)N/N=C/c2ccc(O)cc2O)cc1,-32.5% (active)
5,CCCNCCC(C)=O,127%
6,C=CCn1c(SCC(=O)Nc2ccc(C(=O)/C=C/c3cc(OC)c(OC)c(OC)c3)cc2)nnc1-c1cc(-c2ccc(Cl)cc2)nc2ccccc12,108%
7,Cc1ccc(Cn2c(-c3cccs3)nc3ccccc32)cc1,67.5%
8,CCCCCCC/C=C/[C@H]1O[C@]2(O)C(=O)C=C3C[C@@H](O[C@@H]4O[C@H](CO)[C@@H](O)C(O)[C@@H]4O)C[C@@H]3[C@H]2C=C1C (stereo not given in full),-3.04% (active)
9,CC(CSc1n[nH]c(=S)s1)c1ccccc1 (stereo not given),114%
10,Cc1cccc(N2CCN(C3=C(Cl)C(=O)c4ncccc4C3=O)CC2)c1,-66.6% (active)
11,Nc1c(C(=O)Nc2cccc3ccccc23)sc2nc3c(cc12)CCCCCC3,30.7%
12,CSCCC(NC(=O)C(Cl)Cl)C(=O)O (stereo not given),94.6%
13,O=C(CSc1nc2ccccc2[nH]1)Nc1cccc(Cl)c1,113%
14,COCCCC/C(=N\OCCN)c1ccc(C(F)(F)F)cc1,101%
15,CCCCCCCCCCCCCCCCCCNC(=O)[C@H]1CSC(c2ccc(OC)c(F)c2)N1 (stereo not given in full),76.9%
16,O=Cc1ccc2nc(C(Cl)(Cl)Cl)ccc2c1,95.2%
17,C#CCOC(=O)C(N)CS (stereo not given),97.3%
18,C#CCOc1cccc(-c2ncnc3cc(NC(=O)C=C)ccc23)c1,-8.85% (active)
19,COc1cc(C2C(C#N)=C(N)Oc3cc4c(cc32)OCO4)cc2c1OCO2 (stereo not given),-8.15% (active)
20,CC(=O)ON=C1C=CC(=C(C#N)c2ccccc2)C=C1,19%

row,SMILES,growth
1,CCOC(=O)c1c(NC(=O)c2ccc(C(F)(F)F)cc2)sc2c(CN3CCN(C)CC3)c(O)ccc12,-80.6% (active)
2,COc1ccc2nc3cc(Cl)ccc3c(N3CCN(c4ccnc(N5CCN(C)CC5)n4)CC3)c2c1,-51.9% (active)
3,Cc1ccc(S(=O)(=O)NNC(=O)/C(=C\c2ccc(Cl)cc2)c2nc3ccccc3s2)cc1,111%
4,O=C(Nc1ccc(I)cc1F)c1cc(Cl)ccc1O,-1.5% (active)
5,O=C(NCc1cn(Cc2cccc(Oc3ccccc3)c2)nn1)c1cccnc1Nc1ccccc1,18.1%
6,COc1ccc2cc3[n+](cc2c1OC)CCc1cc2c(cc1-3)OCO2,1.68% (active)
7,CCN(CC)CCNC(=O)C(F)(F)C(F)(F)C(F)(F)F,105%
8,Cc1ccc(C2=NN3C(C2)c2cc(Br)ccc2OC32CCN(Cc3ccccc3)CC2)o1 (stereo not given),105%
9,Cc1ncc(CO)c(C(=O)O)c1O,108%
10,Cc1cccc(CNc2c3ccccc3nc3ccccc23)c1,-0.391% (active)
11,CN(C)C=Nc1cc(Cl)ccc1Cl,102%
12,Cc1ccc(-c2cc(-c3ccc(Cl)cc3)nc(NC(=O)c3cccnc3)n2)cc1,106%
13,COc1ccc(C(=O)Cn2cnc3c(Nc4cc(C(=O)Nc5ccc(N6CCN(CCO)CC6)cc5)ccc4C)ncnc32)cc1,114%
14,O=C1/C(=C/c2ccc(O)cc2)CSc2ccc(Cl)cc21,30.2%
15,C=CCN(CC#N)CC=C,101%
16,O=C(c1ccc(Cl)cc1)C1[C@H](c2ccc(Cl)cc2)[C@@H](c2ccccc2)NC12C(=O)Nc1ccccc12 (stereo not given in full),50.7%
17,O=S(=O)(c1ccc(OCCO)cc1)c1ccc(OCCO)cc1,101%
18,O=C(Nn1c2c(sc1=Nc1ccccc1)C(=O)c1ccccc1C2=O)c1cc2ccc1CCc1ccc(cc1)CC2,105%
19,CC[C@H](Nc1nc(N)nc(C2CC2)c1C#N)c1nc2cccc(NCc3ccc(C(=O)NO)cc3)c2c(=O)n1-c1ccccc1,-23% (active)
20,CC1CCC(C)N(C)C1 (stereo not given),105%
